Results on 8 compounds are retold here after PubChem BioAssay.

Calls of active or inactive are those of the source.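 How the source made its calls, unless noted: active means compounds lowering colon cancer cell viability after pretreatment blocking the GSK3B kinase; inactive means the rest.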

The nature of experiment [1]: stimulators of nuclear beta-catenin in C2C12, primary screen, imaging, WNT3A-conditioned medium, mouse C2C12, NPC library (AID 1117326; in the data active means nuclear beta-catenin stimulation mostly above about 4.2%, no sharp cut-off; inactive means mostly below about 10%; further: reference of the scale not given here). Conditions: stronger effect = higher value.
Experiment [2] is described as follows: stimulators of insulin release from INS-1E, primary screen, cell-based, 5 mM glucose, NPC library (AID 1117329;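 active means compound raises insulin release from rat beta cells at 5 mM glucose, no numeric limit stated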; further: reference of the scale not given here). The conditions noted are these: rat INS-1E insulin secretion, at 10 µM, stronger effect = higher value.
Experiment [3] in a line: growth inhibition of GSK3B-pretreated HCT116 cells – cell-based, CellTiter-Glo, 0.2 to 20 µM (AID 1117336). Conditions: HCT116 viability after GSK3B inhibitor, at 20 µM, stronger effect = higher value. Background: Cellular ATP, detected with luciferase, serves as a proxy for viable cell number.
The nature of experiment [4]: inhibition of endothelial tube formation, primary screen, imaging, VEGF stimulated, CD31 staining, tube area, NPC library (AID 1117340;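 active means compound that reduces growth-factor-driven endothelial tube area in a mixed cell culture, no cutoff stated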). Conditions: VEGF-stimulated ADSC/ECFC co-culture, at 10 µM, stronger effect = higher value.
Experiment [5] can be described thus: glucagon-like peptide 1 release enhancers, primary assay, NCI-H716 cell line, NPC library (AID 1117341;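 active means compound raises GLP1 secretion from the human gut endocrine cells, with no numeric limit stated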; further: reference of the scale not given here). The conditions noted are these: NCI-H716 cells, at 10 µM, stronger effect = higher value.
Experiment [6] is described as follows: HCT116 colon cancer cell growth inhibition, primary screen, CellTiter-Glo luminescence, NPC library (AID 1117342;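 active means compounds that lower survival of HCT116 colon cancer cells in the luminescence readout, no numeric limit stated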). The conditions noted are these: at 20 µM (top of the series).
Experiment [7] is described as follows: CellTiter-Glo luminescent readout of SW480 viability loss, NPC library primary (AID 1117343;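 active means compounds that lower viability of the colon cancer cells in the luminescence readout, with no numeric limit stated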). The conditions noted are these: CellTiter-Glo luminescence; at 20 µM (top of the series).
A short description of experiment [8]: decreased DLD-1 cellular survival, CellTiter-Glo luminescent readout, NPC compound collection, primary HTS (AID 1117346;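 active means compounds that lower survival of DLD-1 colon cancer cells in the luminescence readout, no cutoff given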). Conditions: DLD-1 viability, CellTiter-Glo luminescence; at 20 µM (top of the series).

`O=C(NC(O)C(Cl)(Cl)Cl)NC(O)C(Cl)(Cl)Cl` (configuration not stated): the nuclear beta-catenin stimulation is 0.9% (inactive) in experiment [1] (at 10 µM) and -2.1% in experiment [1] (stimulation, at 2 µM). Besides, the insulin secretion stimulation in experiment [2] is 9.2% (inactive). Further, in experiment [3], the viability decrease is -2.2% (inactive). Also, the tube area decrease in experiment [4] is 1.1% (inactive). For the same compound, in experiment [5], the GLP1 secretion stimulation was 0.1% (inactive). In experiment [6], the inhibition of viability was 7.9% (inactive). Also, the viability decrease (inhibition) was -28.2% (inactive) in experiment [7] and -0.1% (inactive) in experiment [8].
For the compound `CCOP(=S)(OCC)O/N=C(\C#N)c1ccccc1`, the nuclear beta-catenin stimulation in experiment [1] (at 10 µM) is -0.3% (inactive); in experiment [1] (stimulation, at 2 µM) it was 0.3%. Further, the insulin secretion stimulation in experiment [2] was -1.4% (inactive). Moreover, the viability decrease in experiment [3] is -25.2% (inactive). Also, the tube area decrease in experiment [4] was -2.3% (inactive). For the same compound, the GLP1 secretion stimulation in experiment [5] was -1.1% (inactive). The inhibition of viability in experiment [6] is 0.2% (inactive). Besides, the figures for the viability decrease (inhibition) in experiment [7] and in experiment [8] were 36.2% (inactive) and -6.4% (inactive), respectively.
In the case of `COC(=O)c1cncn1C(C)c1ccccc1` (configuration not stated), the nuclear beta-catenin stimulation was -0.2% (inactive) in experiment [1] (at 10 µM) and 0.1% in experiment [1] (stimulation, at 2 µM). For the same compound, in experiment [2], the insulin secretion stimulation is 1% (inactive). The viability decrease in experiment [3] was 1.8% (inactive). Besides, the tube area decrease in experiment [4] is -14.8% (inactive). The GLP1 secretion stimulation in experiment [5] is 1.6% (inactive). In addition, the inhibition of viability in experiment [6] is -8.6% (inactive). Besides, the viability decrease (inhibition) in experiment [7] was 24.4% (inactive); in experiment [8], 20.5% (inactive).
Regarding `OCCOc1ccccc1`, the nuclear beta-catenin stimulation is 0.5% (inactive) in experiment [1] (at 10 µM) and 0.3% in experiment [1] (stimulation, at 2 µM). Besides, in experiment [2], the insulin secretion stimulation is -1.8% (inactive). The viability decrease in experiment [3] is -10.3% (inactive). Besides, in experiment [4], the tube area decrease is 8.6% (inactive). In addition, in experiment [5], the GLP1 secretion stimulation is 3.7% (inactive). Besides, the inhibition of viability in experiment [6] was -10.6% (inactive). Besides, the viability decrease (inhibition) is 24.2% (inactive) in experiment [7] and -1.2% (inactive) in experiment [8].
In the case of `CN1CCC(N(Cc2ccccc2)c2ccccc2)CC1`, the nuclear beta-catenin stimulation in experiment [1] (at 10 µM) was 0.1% (inactive); in experiment [1] (stimulation, at 2 µM), -3%. The insulin secretion stimulation in experiment [2] was 14.1% (inactive). Further, the viability decrease in experiment [3] was 24.8% (inactive). In addition, the tube area decrease in experiment [4] is -0.1% (inactive). Further, in experiment [5], the GLP1 secretion stimulation was 14.3% (inactive). Further, the inhibition of viability in experiment [6] is 41.7% (inactive). Besides, the viability decrease (inhibition) in experiment [7] is 48.7% (inactive); in experiment [8] it was 23.2% (inactive).
Regarding `ClCCN1CCCC1`, the nuclear beta-catenin stimulation in experiment [1] (at 10 µM) was 0.7% (inactive); in experiment [1] (stimulation, at 2 µM), -0.2%. For the same compound, in experiment [2], the insulin secretion stimulation is 4% (inactive). Moreover, the viability decrease in experiment [3] is 5.1% (inactive). Also, the tube area decrease in experiment [4] was 9.9% (inactive). Also, in experiment [5], the GLP1 secretion stimulation was -2.4% (inactive). For the same compound, the inhibition of viability in experiment [6] was -8.3% (inactive). Moreover, the viability decrease (inhibition) in experiment [7] was 8.7% (inactive); in experiment [8], 8.5% (inactive).
On to `COc1cc(CC#N)cc(OC)c1OC`, for which the nuclear beta-catenin stimulation in experiment [1] (at 10 µM) was 0% (inactive); in experiment [1] (stimulation, at 2 µM), 1.2%. The insulin secretion stimulation in experiment [2] is 2.2% (inactive). Moreover, the viability decrease in experiment [3] is 2.6% (inactive). In addition, the tube area decrease in experiment [4] is 36.1% (inactive). In experiment [5], the GLP1 secretion stimulation was 4.1% (inactive). In addition, the inhibition of viability in experiment [6] was 22.6% (inactive). The viability decrease (inhibition) in experiment [7] was 15.5% (inactive); in experiment [8] it was -1.6% (inactive).
For the compound `C#CCOC(C(=O)OCCN(C)C)(c1ccccc1)c1ccccc1`, the nuclear beta-catenin stimulation in experiment [1] (at 10 µM) is 2.7% (inactive); in experiment [1] (stimulation, at 2 µM) it was 0.9%. In addition, the insulin secretion stimulation in experiment [2] was 28.7% (active). Besides, the viability decrease in experiment [3] was -8.15% (inactive). In addition, the tube area decrease in experiment [4] was 36.7% (inactive). For the same compound, the GLP1 secretion stimulation in experiment [5] was 5.3% (inactive). Moreover, the inhibition of viability in experiment [6] was -6.2% (inactive). Also, the results for the viability decrease (inhibition) in experiment [7] and in experiment [8] were 17.1% (inactive) and -1.8% (inactive), respectively.
